Only some compounds are listed: those with a hit (about 1.4% of all), similar ones and a draw of the others.
Chronic BCR inh = inhibitors of chronic active B-cell receptor signaling. AID 493014. hit rate 0.05% among 340,000. ABC-DLBCL IkBa-CBG/CBR reporter, luminescence ratio, 4 h. Potency, µM (highest dose often 46.1 µM), inactives show at the top dose activity change, negative = inhibition, most hits filed as inhibitors; active = well fitted inhibition curve with a large enough effect in the signal ratio, with a control signal flat, not every such curve was filed as active; inconclusive = small, poorly fitted or top-dose-only effect, or effect the other way, or a change in a side signal; the % refers to the signal ratio;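 note: potency is the fitted concentration of half-maximal effect; plate controls were basal doxycycline-induced cells for no effect and cells given 10 µM MG132 for full effect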
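Concentration-response series (up to 46 uM) were applied to TMD8 dual-reporter cells for 4 h at 37C with doxycycline. Green/red ratio, after filter-overlap correction, defined %Activity; red signal alone was normalised to basal cells and zero luminescence.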
BRCA1 expr act = increases BRCA1 expression | Potency, µM (highest dose often 46.1 µM), without a hit: at the highest dose activation, hits mostly activators | hit rate 1.1% among 380,000 | MCF7-BRCA1-FFLuc reporter, luminescence, 48 h; response scale: scaled: vehicle 0%, 10 µM genistein 100%; note: potency is the fitted concentration of half-maximal effect; nearly all actives have a fitted effect of over 80% in size
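MCF7 cells carrying a BRCA1-firefly luciferase reporter (2000 cells/well, phenol-red free MEM) were attached for 2 h at 37 °C, then given compounds for 48 h. Luminescence was read 15 min after luciferase reagent; activity normalized to genistein (10 microM) and DMSO.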
IL-2 act = activates IL-2 in a cell-based reporter assay; AID 652025; activation, % (series mostly up to about 46 µM); hit rate 0.065% among 360,000; IL-2 activation reporter assay, cell-based qHTS; stimulated with anti-CD3/CD4/CD28 beads; in transgenic mouse T cells; in the data active = activation above about 50%; inconclusive = mostly about 30% to 49%; note: 0% is about no effect
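Readout is EGFP and DsRed signal by fluorescent plate cytometry after 18 h at 37 degrees C. Transgenic mouse T cells (750/well) received compound for 60 min before bead stimulation (anti-CD3, anti-CD4, anti-CD28); memory T cells served as non-tolerant control.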
a7 integrin act = integrin-mediated muscular dystrophy alleviation activation. alpha7betagal myoblasts, beta-gal FDG fluorescence, 48 h. Potency, µM (titrated, usually from 38.3 µM), for the others: at the top dose activation, hits mostly activators. hit rate 0.064% among 350,000. AID 624291;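 note: potency is the fitted concentration of half-maximal effect; 100% = response of the positive control SU9516; nearly all actives have a fitted effect of over 60% in size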
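Alpha7betagal+/- myoblasts (passage 13) were plated 16-24 hr, then exposed to compounds (1:260 dilution of DMSO stock) for 48 hours at 37C. After MPER lysis, β-galactosidase reporter activity was read as FDG fluorescence (ex 480/em 540) after 30 minutes.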
N370S GC = inhibitors or activators of N370S glucocerebrosidase for Gaucher disease; P04062; N370S GC spleen homogenate, 4MU-glucoside fluorescence; Potency, µM (top dose mostly 59.4 µM), for inactives: at the highest dose activity change, negative = inhibition, hits mostly inhibitors; hit rate 0.092% among 330,000; AID 2101;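 note: potency is the fitted concentration of half-maximal effect; 0% = full enzyme activity and -100% = no enzyme basal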
Nrf2 activator = activates Nrf2 signaling. AREc32 ARE-luciferase reporter (MCF7-derived line), luminescence, 24 h. Potency, µM (highest dose often 46.1 µM), inactives show top-dose activation, actives largely listed as activators. hit rate 0.31% among 410,000. AID 624171; note: potency is the fitted concentration of half-maximal effect; % of control where 0% means no effect; nearly all actives have a fitted effect of over 65% in size
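Each well held 1000 AREc32 cells, which were incubated with compound for 24 hr at 37 deg C after overnight attachment, and ARE reporter activity was quantified by firefly luciferase luminescence.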
* marks the source's active call; other numbers are inactive results; ? = inconclusive; / = no result given; [ ] = remark or other dose. Unless noted, calls come from the whole dose curve; as a rule, active = well fitted curve in the direction sought with a large enough effect; inconclusive = small, poorly fitted or top-dose-only effect, or another doubt; inactive = no such curve, though single readings can be large; an effect the other way counts as inactive or inconclusive.

SMILES | Chronic BCR inh | BRCA1 expr act | IL-2 act | a7 integrin act | N370S GC | Nrf2 activator
CCOc1ccc(NC(=O)c2ccc(NC(=O)COC(=O)Cc3ccc(OC)cc3)cc2)cc1 | -5% | 4.5µM* | 2 | -13% | 4% | 2%
COc1ccc(C2=Nn3c(nnc3-c3ccccc3C)SC2)cc1 | / | / | / | / | 8% | /
C=CCNc1ncnc2c1cnn2-c1cccc(C)c1 | ? | 2.2µM* | -4 | 2% | 3% | 0%
Cc1nc(N2CCN(C)CC2)c2nnn(Cc3ccccc3)c2n1 | / | 6% | / | / | / | /
CCOC(=O)c1ccc(NC(=O)c2ccc(NS(C)(=O)=O)cc2)cc1 | ? | -7% | 6 | -10% | 6% | 0%
CC(=O)NC1=C(C#N)CCC1 | / | -10% | / | / | / | /
O=C(/C=C/C=C/c1ccc2c(c1)OCO2)N1CCCCC1 | ? | 8.9µM* | 1 | 24% | -8% | 9%
O=C(COCc1cc(-c2cccs2)on1)Nc1cc(Cl)ccc1O | / | / | / | / | / | 3.5µM*
Nc1ncnc2c1ncn2COC(CO)CO | / | 5% | / | / | / | /
CC(Oc1ccc(Cl)cc1Cl)c1nc(-c2ccc(NC(=O)c3cccnc3)cc2)no1 (centres undefined) | -3% | -66% | 3 | -52% | -5% | -1%
C/C(=N\NC(=O)c1ccc(N2CCCC2=O)cc1)c1ccccc1 | -2% | 26% | 1 | 15% | -19% | 0%
O=C(Nc1ccc(N2CCOCC2)cc1)C1CCN(C(=O)OCc2ccccc2)CC1 | -1% | 2.8µM* | 2 | 10% | -6% | 0%
O=C(O)c1cc(NS(=O)(=O)c2ccc3ccccc3c2)ccc1O | -2% | -18% | 1 | ? | -7% | 0%
COc1ccc(C(=O)N/N=C/c2ccccn2)cc1 | / | ? | 1 | -6% | / | 2%
O=C(CN(CCc1c[nH]c2ccccc12)S(=O)(=O)c1ccccc1)N1CCCCCC1 | / | -28% | / | / | / | /
O=C(Nc1ccc2c(c1)CCC2)c1cnn2c1NC(=C1CC1)C=C2C(F)F | / | 3% | / | / | / | /
COc1ccc(-c2nn(-c3ccccc3)cc2C#N)cc1 | ? | 4µM* | 4 | 27% | 3% | 2%
CCc1nn(C(CC)C(=O)NCc2cccc(OC)c2)c(=O)c2cc3occc3n12 (centres undefined) | 5% | 11% | -1 | 0% | 4% | 0%
C/C(=N\NC(=O)COc1ccccc1[N+](=O)[O-])c1cccs1 | ? | 18% | 0 | -30% | 8% | 8.9µM*
CC(C)C(=O)Nc1cccc(-c2csc(-c3ccccc3)n2)c1 | ? | 69% | -3 | -12% | 18% | 5%
COC(=O)NC(c1cccc(C)c1)C(C(C)=O)C(=O)OC (centres undefined) | / | / | / | / | 23%[12.8 µM] | /
COc1ccc(NC(=O)CN(C)C(=O)c2c(C)nn(Cc3ccccc3)c2C)cc1 | -3% | -2% | 0 | 5% | 0% | -1%
CC(/C=N/NC(=O)c1ccc(Cn2cc([N+](=O)[O-])cn2)o1)=C\c1ccccc1 | ? | ? | -3 | 16% | -12% | 1%
CCOc1ccc(N(CC(=O)NCc2ccc(OC)cc2)S(=O)(=O)c2c(C)[nH]c(=O)[nH]c2=O)cc1 | 8% | -1% | 0 | -3% | 11µM* | -1%
CN(C(=O)CSc1ncnc2sccc12)C1CCS(=O)(=O)C1 (centres undefined) | -11% | -13% | 1 | 1% | / | 1%
COc1cccc2c(=O)c3ccccc3oc12 | ? | ? | 0 | 0% | 4% | 4%
O=C(Cn1c(=O)n(-c2ccccc2)c(=O)c2sc3ccccc3c21)NC1CCCC1 | / | 1% | / | / | / | 0%
COc1ccc(-c2noc(CSc3ccccc3)n2)cc1OC | ? | 11µM* | -1 | -14% | -15% | 1%
Cc1nc(C(C)NC(=O)c2cc(COc3ccc(C)c(C)c3)on2)c(C)s1 (centres undefined) | -1% | 5.6µM* | -1 | 31% | 4% | 9%
O=C(CSc1ncccc1C(=O)Oc1ccccc1Cl)Nc1ccccc1Cl | ? | 11µM* | / | / | / | 5%
